Experimental data taken from PubChem BioAssay AID1159580 (chemical genetic matrix, 2015).
Values joined by “and” are separate entries in the source; they are usually repeats but may differ in a detail not shown here. Equal entries are not always repeated. About 2,000 (36%) of roughly 5,500 compounds were called active. Another 18% or so got no clear call; they are omitted. No stated cut-off is given here; in the data, active means normalized growth mostly below about 0.91 (no sharp cut-off); inconclusive means no clear call, values can overlap the other calls; inactive means mostly above about 0.92. The list shows a part of the results.

Experiment: chemical genetic growth profiling, strain panel (AID 1159580);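 further: tested at 20 µM; growth read once vehicle control cultures reached saturation at 30 °C; 1 = growth at the plate median or of vehicle wells; lower values mean less growth of the strain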
Details: S. cerevisiae deletion strains, growth OD

Measured: normalized growth

O=C(Nc1ccccc1)Nc1ccccc1
inactive: locus YAL021C, strain ccr4, hits give low values 0.977 | locus YAL026C, strain drs2, hits give low values 0.951 | locus YAL030W, strain snc1, hits give low values 0.992 | locus YBL061C, strain skt5, hits give low values 0.967 | locus YBR009C, strain hhf1, hits give low values 0.957 | locus YBR021W, strain FUR4, hits give low values 0.935 | locus YBR023C, strain chs3, hits give low values 0.954 | locus YBR171W, strain sec66, hits give low values 0.954 | locus YBR229C, strain ROT2, hits give low values 1 | locus YBR231C, strain swc5, hits give low values 0.942 | locus YBR279W, strain paf1, hits give low values 0.973 | locus YCL011C, strain gbp2, hits give low values 0.93 | locus YCL016C, strain dcc1, hits give low values 0.943 | locus YCL029C, strain bik1, hits give low values 1.02 | locus YCL069W, strain vba3, hits give low values 0.983 | locus YCR088W, strain abp1, hits give low values 0.971 | locus YDL005C, strain med2, hits give low values 0.956 | locus YDL035C, strain GPR1, hits give low values 1.1 | locus YDL040C, strain nat1, hits give low values 0.978 | locus YDL101C, strain DUN1, hits give low values 0.998 | locus YDL185W, strain tfp1, hits give low values 0.99 | locus YDL192W, strain arf1, hits give low values 0.978 | locus YDR001C, strain nth1, hits give low values 0.968 | locus YDR069C, strain doa4, hits give low values 0.964 | locus YDR101C, strain arx1, hits give low values 0.983 | locus YDR137W, strain rgp1, hits give low values 0.955 | locus YDR150W, strain NUM1, hits give low values 1.03 | locus YDR159W, strain sac3, hits give low values 1.04 | locus YDR162C, strain NBP2, hits give low values 1.1 | locus YDR195W, strain ref2 0.991 | locus YDR297W, strain sur2, hits give low values 0.969 | locus YDR318W, strain mcm21, hits give low values 0.989 | locus YDR334W, strain swr1, hits give low values 0.959 | locus YDR335W, strain msn5, hits give low values 0.952 | locus YDR388W, hits give low values 0.991 | locus YDR392W, strain spt3, hits give low values 0.932 | locus YDR502C, strain sam2, hits give low values 0.977 | locus YEL003W, strain gim4, hits give low values 0.977 | locus YEL037C, strain rad23, hits give low values 0.97 | locus YEL061C, strain CIN8 (second series), hits give low values 0.97 | locus YER015W, strain faa2, hits give low values 0.957 | locus YER016W, strain bim1, hits give low values 0.962 | locus YER110C, hits give low values 0.967 | locus YER111C, strain swi4, hits give low values 0.974 | locus YER155C, strain BEM2 (second series), hits give low values 0.978 | locus YER155C, strain BEM2, hits give low values 1.01 | locus YER167W, strain BCK2, hits give low values 1 | locus YFR010W, strain ubp6, hits give low values 0.987 | locus YGL078C, strain dbp3, hits give low values 0.98 | locus YGL086W, strain mad1, hits give low values 0.977 | locus YGL167C, strain pmr1, hits give low values 0.972 | locus YGL173C, strain kem1, hits give low values 0.97 | locus YGL227W, strain vid30, hits give low values 0.967 | locus YGL240W, strain doc1, hits give low values 0.915 | locus YGL248W, strain PDE1, hits give low values 1.08 | locus YGL253W, strain hxk2, hits give low values 0.924 | locus YGR078C, strain PAC10, hits give low values 1.07 | locus YGR135W, strain pre9, hits give low values 0.985 | locus YGR252W, strain gcn5, hits give low values 0.91 | locus YHR013C, strain ard1, hits give low values 0.945 | locus YHR027C, strain rpn1, hits give low values 0.967 | locus YHR030C, strain SLT2, hits give low values 1.01 and 1.02 | locus YHR079C, strain IRE1 (second series), hits give low values 0.995 | locus YHR079C, strain IRE1, hits give low values 1 | locus YHR094C, strain hxt1, hits give low values 0.975 | locus YHR129C, strain ARP1, hits give low values 0.997 | locus YHR142W, strain chs7, hits give low values 0.887 | locus YHR200W, strain rpn10, hits give low values 0.997 | locus YIL066C, strain RNR3, hits give low values 0.996 | locus YIL125W, strain kgd1, hits give low values 0.977 | locus YIR030C, strain dcg1, hits give low values 0.975 | locus YJL092W, strain hpr5, hits give low values 0.969 | locus YJL095W, strain BCK1 (second series), hits give low values 0.991 | locus YJL095W, strain BCK1, hits give low values 1.09 and 1 | locus YJL115W, strain asf1, hits give low values 0.932 | locus YJL129C, strain trk1, hits give low values 0.998 | locus YJL134W, strain LCB3, hits give low values 1 | locus YJL154C, strain vps35, hits give low values 0.965 | locus YJL164C, strain tpk1, hits give low values 0.961 | locus YJL166W, strain qcr8, hits give low values 0.952 | locus YJL168C, strain set2, hits give low values 0.98 | locus YJL187C, strain SWE1 (second series), hits give low values 0.99 | locus YJR066W, strain TOR1, hits give low values 0.95
active: locus YDL074C, strain BRE1, hits give low values 1.28 [resistant] | locus YIL073C, strain SPO22, hits give low values 1.38 [resistant]
